Molecules are shown by their SMILES. Where “and” joins values, the source holds several entries; their conditions need not be identical. Identical values can stand only once. Records with an inconclusive call do not appear. Unmarked numbers belong to inactive results. Calls of active or inactive are those of the source. Calls come from the whole dose curve; as a rule, active = well fitted inhibition curve with a large enough effect; inconclusive = small, poorly fitted or top-dose-only effect; inactive = flat fitted curve, though single readings scatter.

The record followed here is PubChem BioAssay (NCATS).
% is set by controls: 0 for no effect and ±100 for the full control effect; potency is the fitted concentration of half-maximal effect.

A short description of this experiment: P-glycoprotein substrates identified in KB-8-5-11 adenocarcinoma cell line, qHTS therapeutic library screen (AID 1346987). Note: nearly all actives have a fitted effect of over 65% in size. The following applies: KB-8-5-11 (P-gp overexpressing) viability, CellTiter-Glo, 72 h; series mostly up to 44.5 µM; activity change, negative = cytotoxicity: at the top concentration. A digest of the protocol: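 Human cervical adenocarcinoma KB-8-5-11 cells, selected in colchicine to over-express P-gp and assayed without it, were exposed for 72 h to titrated compounds. An ATP-based luminescent viability signal gave AC50.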
`N[C@H]1CN(c2c(F)cc3c(=O)c(C(=O)O)cn(C4C[C@@H]4F)c3c2Cl)CC12CC2` (some centres undefined): the “activity change, negative = cytotoxicity” value is -6.84%. On to `CC(C)Oc1ccc(C(=O)N[C@H](CNC(=O)CN(C)C)Cc2ccc(-c3cn4cccc([C@H](C)O)c4n3)cc2)cc1Cl`, for which the Potency is 26.4 µM (active). For `C=CC(=O)Nc1cccc(Nc2nc(NC3CCC(N(C)C)CC3)nc3c2ncn3C(C)C)c1` (centres undefined), the compound was called inactive.

For the compound `CCc1nc(-c2cccc(C)c2)c(-c2ccnc(NC(=O)c3ccccc3)c2)s1`, the Potency is 20.9 µM (active). Same read-out and setting: for `CC[C@@]1([C@@H]2O[C@@H]([C@H]3O[C@@](O)(CO)[C@H](C)C[C@H]3C)C[C@H]2C)CC[C@H]([C@]2(C)CC[C@]3(C[C@H](O)[C@@H](C)[C@@H]([C@@H](C)[C@@H](OC)[C@H](C)C(=O)O)O3)O2)O1` the value was 0.911 µM (active). Same read-out and setting: the same measure for `CCOc1cc2c(c(F)c1OCC)C(=N)N(CC(=O)c1cc(N3CCOCC3)c(OC)c(C(C)(C)C)c1)C2`: 20.9 µM (active); for `CC(C)(N)c1ccc(-c2nc3ccccc3nc2-c2ccccc2)cc1`: 418 nM (active) and 23.1 µM (active). In the case of `CC(C)(C)[C@H](NC(=O)c1ccc(N)c(Cl)c1)C(=O)N1CCC[C@@H]1C(=O)N[C@H](C#N)CC(=O)O`, the activity change, negative = cytotoxicity was 2.87% [at 5.11 µM]. Take `O=C(NNC(=O)c1ccc(CNS(=O)(=O)c2ccc(F)c(Cl)c2)cc1)c1ccccc1`: the call was inactive. With `C[C@@H](NCc1cc2ccccc2[nH]1)c1cccc2ccccc12`, the outcome was inactive. On to `COc1cc(OC)c(C=CS(=O)(=O)Cc2ccc(OC)c(NCC(=O)O)c2)c(OC)c1`, for which the Potency was 0.264 µM (active). The same measure, in the same setting: the same measure for `O=c1c(O)c(-c2ccc(O)c(O)c2)oc2cc(O)ccc12`: 13.2 µM (active). For `Oc1cc2c(cc1O)C1c3ccc(O)c(O)c3OCC1(O)C2` (centres undefined), the compound was classed as inactive. Take `C=C(C)[C@@H]1CC[C@]2(C(=O)O)CC[C@]3(C)[C@H](CC[C@@H]4[C@@]5(C)CC[C@H](O)C(C)(C)[C@@H]5CC[C@]43C)[C@@H]12`: the “activity change, negative = cytotoxicity” value was 1.45%. As for `COc1ccc(C(C)=O)c(O)c1`, the compound was called inactive. Regarding `CC(C)C[C@H](NC(=O)CNC(=O)c1cc(Cl)ccc1Cl)B1OC(=O)CC(CC(=O)O)(C(=O)O)O1` (some centres undefined), the Potency was 0.935 µM (active). Regarding `CC(=O)O[C@H]1C[C@@H]2CC[C@H]3[C@H]4C[C@H]([N+]5(C)CCCCC5)[C@@H](OC(C)=O)[C@@]4(C)CC[C@@H]3[C@@]2(C)C[C@H]1N1CCCCC1`, the “activity change, negative = cytotoxicity” value is 8.62%.

With `Nc1cccc2c1C(=O)N(C1CCC(=O)NC1=O)C2=O` (centres undefined), the “activity change, negative = cytotoxicity” value was -0.964%. On to `COc1cccc2c1C(=O)c1c(O)c3c(c(O)c1C2=O)C[C@@](O)(C(=O)CO)C[C@@H]3O[C@H]1C[C@H](N)[C@H](OC2CCCCO2)[C@H](C)O1` (some centres undefined), for which the Potency is 5.26 µM (active). With `CC(C)(O)CC[C@@H](O)[C@](C)(O)[C@H]1CC[C@@]2(O)C3=CC(=O)[C@@H]4C[C@@H](O)[C@@H](O)C[C@]4(C)[C@@H]3CC[C@]12C`, the “activity change, negative = cytotoxicity” value was 3.01%.

As for `OCC(O)C(O)C(O)CO` (centres undefined), the “activity change, negative = cytotoxicity” value is 1.36%.

Consider `O=C(O)C(=O)Nc1cccc(C2=NN=N[N]2)c1`, for which the “activity change, negative = cytotoxicity” value was 6.28%. Same read-out and setting: the same measure for `C=C1CCC2[C@](C)(CO)C(O)CC[C@]2(C)C1CC=C1C(=O)OCC1O` (some centres undefined): 0.3% [at 93.4 µM]. `C[C@H](NC(=O)Cc1cc(F)cc(F)c1)C(=O)N[C@H](C(=O)OC(C)(C)C)c1ccccc1`: the Potency was 18.7 µM (active). On the same count and under the same terms, for `CNC(=O)c1cccc(-c2ccc3c(N4CCOC[C@H]4C)nc(N4CCOC[C@H]4C)nc3n2)c1` the value was 0.0662 µM (active).

As for `CCC[C@H]1C[C@H](C(=O)N[C@@H]([C@@H]2O[C@@H](SC)[C@@H](O)[C@@H](O)[C@@H]2O)[C@H](C)Cl)N(C)C1`, the “activity change, negative = cytotoxicity” value is 7.64%. As to `C[C@H]1O[C@H](O[C@H]2[C@H](O)[C@@H](O)[C@@H](O[C@H]3[C@H](O)[C@@H](O)C(O)O[C@H]3CO)O[C@H]2CO)[C@H](O)[C@@H](O)[C@H]1N[C@H]1C=C(CO)[C@@H](O)[C@H](O)[C@@H]1O` (some centres undefined), the “activity change, negative = cytotoxicity” value is 0.315%. On the same count and under the same terms, the same measure for `C=C[C@@H]1CN2CCC1C[C@H]2[C@H](O)c1ccnc2ccc(OC)cc12` (some centres undefined): -14.7%; for `CN(N=O)C(=O)N[C@H]1C(O)OC(CO)[C@@H](O)[C@H]1O` (some centres undefined): -7.95%. As for `CC(=O)[C@]1(O)Cc2c(O)c3c(c(O)c2[C@@H](O[C@H]2C[C@H](N)[C@@H](O)[C@H](C)O2)C1)C(=O)c1ccccc1C3=O`, the Potency was 0.833 µM (active).

Turning to `O=S(=O)(O)CCSSCCS(=O)(=O)O`, the “activity change, negative = cytotoxicity” value is 3.79%. Turning to `COC[C@H](NC(=O)c1cnc(C)s1)C(=O)N[C@@H](COC)C(=O)N[C@@H](Cc1ccccc1)C(=O)[C@@]1(C)CO1`, the Potency was 3.72 µM (active). For `O=C1NC(=O)C(=Cc2ccc3nccc(-c4ccncc4)c3c2)S1`, the Potency is 0.418 µM (active). Regarding `O=C1NC(O)CCN1[C@@H]1O[C@H](CO)[C@H](O)[C@H]1O` (some centres undefined), the result was inactive. For `C[C@@]12C(=O)OC(=O)[C@@]1(C)C1CCC2O1`, the Potency is 5.26 µM (active). On the same count and under the same terms, for `CC[C@]12C=CCN3CC[C@@]4(c5cc([C@@]6(C(=O)OC)C[C@H]7C[C@@H](C(C)(F)F)CN(Cc8c6[nH]c6ccccc86)C7)c(OC)cc5N(C)[C@H]4[C@@](O)(C(=O)OC)[C@H]1OC(C)=O)[C@@H]32` the value was 0.743 µM (active). Consider `COC(=O)[C@@H]1[C@H]2C[C@@H]3c4[nH]c5ccccc5c4CCN3C[C@@H]2CC[C@@H]1O`, for which the result was inactive. As for `C[C@H](NCc1ccc2c(c1)nc(NC(=O)c1ccc(-c3cn[nH]c3)s1)n2CCc1ccccc1)C(C)(C)C`, the Potency is 2.35 µM (active). For `C[C@@H](Oc1ccc2[nH]nc(C=Cc3cnn(CCO)c3)c2c1)c1c(Cl)cncc1Cl`, the Potency was 0.332 µM (active).
